Measurements taken from PubChem BioAssay AID1159580 (chemical genetic matrix, 2015).
In all, about 5,500 compounds went through this assay and about 2,000 (36%) were called active. Inconclusive results (about 18%) are left out. No stated cut-off is given here; in the data, active means normalized growth mostly below about 0.91 (no sharp cut-off); inconclusive means no clear call, values can overlap the other calls; inactive means mostly above about 0.92. The list shows a part of the results.

Test: chemical genetic growth profiling, strain panel (AID 1159580);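 further: tested at 20 µM; growth read once vehicle control cultures reached saturation at 30 °C; 1 = growth at the plate median or of vehicle wells; lower values mean less growth of the strain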
Conditions: growth OD

Measured: normalized growth

O=c1c(O)c(-c2ccccc2)oc2ccc3occc3c12
inactive: S. cerevisiae deletion strains, locus YKL068W, hits give low values 0.962 | S. cerevisiae deletion strains, locus YKL085W, strain MDH1 (second series), hits give low values 0.937 | S. cerevisiae deletion strains, locus YKL085W, strain MDH1, hits give low values 0.937 | S. cerevisiae deletion strains, locus YKL190W, strain CNB1, hits give low values 0.941 | S. cerevisiae deletion strains, locus YKR026C, strain gcn3, hits give low values 0.954 | S. cerevisiae deletion strains, locus YKR091W, strain srl3, hits give low values 0.974 | S. cerevisiae deletion strains, locus YLL041C, strain sdh2, hits give low values 0.948 | S. cerevisiae deletion strains, locus YLR039C, strain RIC1, hits give low values 0.878 | S. cerevisiae deletion strains, locus YLR113W, strain HOG1, hits give low values 0.893 | S. cerevisiae deletion strains, locus YLR262C, strain YPT6, hits give low values 0.946 | S. cerevisiae deletion strains, locus YLR357W, strain rsc2, hits give low values 0.87 | S. cerevisiae deletion strains, locus YLR384C, strain iki3, hits give low values 0.954 | S. cerevisiae deletion strains, locus YML016C, strain PPZ1, hits give low values 0.939 | S. cerevisiae deletion strains, locus YMR231W, strain pep5, hits give low values 1 | S. cerevisiae deletion strains, locus YMR307W, strain GAS1, hits give low values 0.687 | S. cerevisiae deletion strains, locus YNL128W, strain TEP1, hits give low values 0.911 | S. cerevisiae deletion strains, locus YNL183C, strain NPR1, hits give low values 0.884 | S. cerevisiae deletion strains, locus YNL248C, strain rpa49, hits give low values 0.953 | S. cerevisiae deletion strains, locus YNL250W, strain rad50, hits give low values 0.921 | S. cerevisiae deletion strains, locus YNL322C, strain KRE1, hits give low values 0.954 | S. cerevisiae deletion strains, locus YNR049C, strain mso1, hits give low values 0.93 | S. cerevisiae deletion strains, locus YOL012C, strain htz1 1.09 | S. cerevisiae deletion strains, locus YOR061W, strain CKA2, hits give low values 0.935 | S. cerevisiae deletion strains, locus YOR069W, strain VPS5, hits give low values 0.932 | S. cerevisiae deletion strains, locus YOR231W, strain MKK1, hits give low values 0.909 | S. cerevisiae deletion strains, locus YPL241C, strain CIN2, hits give low values 0.966 | S. cerevisiae deletion strains, locus YPL256C, strain CLN2, hits give low values 0.982 | S. cerevisiae deletion strains, locus YPR141C, strain kar3, hits give low values 0.956
active: S. cerevisiae deletion strains, locus YJR075W, strain HOC1, hits give low values 0.861 | S. cerevisiae deletion strains, locus YKL009W, strain mrt4, hits give low values 0.793 | S. cerevisiae deletion strains, locus YKL160W, strain elf1, hits give low values 0.687 | S. cerevisiae deletion strains, locus YKR001C, strain vps1, hits give low values 0.772 | S. cerevisiae deletion strains, locus YLL001W, strain dnm1, hits give low values 0.657 | S. cerevisiae deletion strains, locus YLL026W, hits give low values 0.867 | S. cerevisiae deletion strains, locus YLR027C, strain aat2, hits give low values 0.795 | S. cerevisiae deletion strains, locus YLR058C, strain SHM2, hits give low values 0.854 | S. cerevisiae deletion strains, locus YLR102C, strain apc9, hits give low values 0.912 | S. cerevisiae deletion strains, locus YLR221C, strain rsa3, hits give low values 0.844 | S. cerevisiae deletion strains, locus YLR258W, strain gsy2, hits give low values 0.745 | S. cerevisiae deletion strains, locus YLR262C, strain YPT6 (second series), hits give low values 0.795 | S. cerevisiae deletion strains, locus YLR268W, strain sec22, hits give low values 0.77 | S. cerevisiae deletion strains, locus YLR320W, strain mms22, hits give low values 0.76 | S. cerevisiae deletion strains, locus YLR330W, strain CHS5, hits give low values 0.847 | S. cerevisiae deletion strains, locus YLR342W, strain FKS1 (second series), hits give low values 0.755 | S. cerevisiae deletion strains, locus YLR342W, strain FKS1, hits give low values 0.796 | S. cerevisiae deletion strains, locus YLR370C, strain arc18, hits give low values 0.768 | S. cerevisiae deletion strains, locus YLR371W, strain rom2, hits give low values 0.655 | S. cerevisiae deletion strains, locus YLR418C, strain cdc73, hits give low values 0.451 | S. cerevisiae deletion strains, locus YML032C, strain rad52, hits give low values 0.685 | S. cerevisiae deletion strains, locus YML120C, strain ndi1, hits give low values 0.753 | S. cerevisiae deletion strains, locus YML124C, strain tub3, hits give low values 0.899 | S. cerevisiae deletion strains, locus YMR058W, strain fet3, hits give low values 0.817 | S. cerevisiae deletion strains, locus YMR078C, strain ctf18, hits give low values 0.852 | S. cerevisiae deletion strains, locus YMR125W, strain sto1, hits give low values 0.877 | S. cerevisiae deletion strains, locus YMR129W, hits give low values 0.88 | S. cerevisiae deletion strains, locus YMR205C, strain PFK2, hits give low values 0.611 | S. cerevisiae deletion strains, locus YMR223W, strain ubp8, hits give low values 0.762 | S. cerevisiae deletion strains, locus YMR263W, strain SAP30, hits give low values 0.854 | S. cerevisiae deletion strains, locus YNL067W, strain RPL9B, hits give low values 0.863 | S. cerevisiae deletion strains, locus YNL071W, strain lat1, hits give low values 0.363 | S. cerevisiae deletion strains, locus YNL209W, strain ssb2, hits give low values 0.853 | S. cerevisiae deletion strains, locus YNL233W, strain BNI4, hits give low values 0.693 | S. cerevisiae deletion strains, locus YNL271C, strain bni1, hits give low values 0.889 | S. cerevisiae deletion strains, locus YNL298W, strain CLA4, hits give low values 0.887 | S. cerevisiae deletion strains, locus YNL307C, strain MCK1, hits give low values 0.521 | S. cerevisiae deletion strains, locus YNL322C, strain KRE1 (second series), hits give low values 0.814 | S. cerevisiae deletion strains, locus YNR052C, strain pop2, hits give low values 0.864 | S. cerevisiae deletion strains, locus YOL147C, strain pex11, hits give low values 0.703 | S. cerevisiae deletion strains, locus YOR001W, strain rrp6, hits give low values 0.826 | S. cerevisiae deletion strains, locus YOR070C, strain gyp1, hits give low values 0.806 | S. cerevisiae deletion strains, locus YOR080W, strain dia2, hits give low values 0.889 | S. cerevisiae deletion strains, locus YOR083W, strain WHI5, hits give low values 0.79 | S. cerevisiae deletion strains, locus YOR106W, strain vam3, hits give low values 0.737 | S. cerevisiae deletion strains, locus YOR136W, strain idh2, hits give low values 0.876 | S. cerevisiae deletion strains, locus YOR144C, strain elg1, hits give low values 0.823 | S. cerevisiae deletion strains, locus YOR184W, strain ser1, hits give low values 0.557 | S. cerevisiae deletion strains, locus YOR265W, strain rbl2, hits give low values 0.85 | S. cerevisiae deletion strains, locus YOR270C, strain vph1, hits give low values 0.409 | S. cerevisiae deletion strains, locus YOR290C, strain snf2, hits give low values 0.589 | S. cerevisiae deletion strains, locus YOR316C, strain cot1, hits give low values 0.881 | S. cerevisiae deletion strains, locus YPL051W, strain arl3, hits give low values 0.725 | S. cerevisiae deletion strains, locus YPL078C, strain atp4, hits give low values 0.513 | S. cerevisiae deletion strains, locus YPL106C, strain sse1, hits give low values 0.769 | S. cerevisiae deletion strains, locus YPL240C, strain hsp82, hits give low values 0.833 | S. cerevisiae deletion strains, locus YPR119W, strain clb2, hits give low values 0.888 | S. cerevisiae deletion strains, locus YPR163C, strain tif3, hits give low values 0.72 | S. cerevisiae deletion strains, locus YPR167C, strain met16, hits give low values 0.851 | S. cerevisiae deletion strains, strain wtn01, hits give low values 0.757 | S. cerevisiae strains, strain wild type, hits give low values 0.896
